Source: the supplement of paper PMC5662767
Where a name gives a salt, the structure may show the parent alone.

Tested on: Drosophila S2 cl14 SmoIP sensor cells
Test: normalized SmoIP GFP fluorescence (untreated unstimulated = 0%, untreated Hh-stimulated = 100%); higher = more Smo activation sensor fluorescence
Conditions: compound concentration: 2 uM, 24 h
[1] = stimulation: Hh conditioned medium (+Hh)
[2] = stimulation: mock conditioned medium (-Hh)
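Further: flow cytometry read-out as median GFP intensity of gated cells, compounds added 30 min before Hh-conditioned or mock medium, mock-treated cells serving as unstimulated baseline.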

Structure (SMILES) | normalized SmoIP GFP fluorescence [1] [%] | normalized SmoIP GFP fluorescence [2] [%]
CC(=O)O[C@]1(C(C)=O)CC[C@H]2[C@@H]3C=C(C)C4=CC(=O)CC[C@]4(C)[C@H]3CC[C@@]21C [Megestrol-Acetate] | 106 | -0.804
C[C@@H](c1ncncc1F)[C@](O)(Cn1cncn1)c1ccc(F)cc1F [Voriconazole] | 101 | 1.57
CC(C)(CO)c1cc2cc(NC(=O)C3(c4ccc5c(c4)OC(F)(F)O5)CC3)c(F)cc2n1C[C@@H](O)CO | 104 | -3.39
CC1(C)CC(=O)c2c(C(F)(F)F)nn(-c3ccc(C(N)=O)c(N[C@H]4CC[C@H](O)CC4)c3)c2C1 | 178 | 12.3
O=C(NCCCNc1nc(Nc2cccc(NC(=O)N3CCCC3)c2)ncc1I)c1cccs1 | 257 | 78.4
CC1(C)CCC(CN2CCN(c3ccc(C(=O)NS(=O)(=O)c4ccc(NCC5CCOCC5)c([N+](=O)[O-])c4)c(Oc4cnc5[nH]ccc5c4)c3)CC2)=C(c2ccc(Cl)cc2)C1 | 104 | -2.82
C=C[C@@]1(C)CC(=O)[C@]2(O)[C@@]3(C)[C@@H](O)CCC(C)(C)[C@@H]3[C@H](O)[C@H](OC(C)=O)[C@@]2(C)O1 [forskolin] | 137 | -10
CC(C)c1nc(CN(C)C(=O)N[C@H](C(=O)N[C@@H](Cc2ccccc2)C[C@H](O)[C@H](Cc2ccccc2)NC(=O)OCc2cncs2)C(C)C)cs1 [Ritonavir] | 109 | -4.47
CN1CCC(=C2c3ccccc3CC(=O)c3sccc32)CC1 [ketotifen-fumarate-zaditor] | 118 | -13.9
CCOC(=O)[C@H](CCc1ccccc1)N[C@@H](C)C(=O)N1Cc2ccccc2C[C@H]1C(=O)O [quinapril-hydrochloride-accupril] | 125 | 2.95
CC(C)(C)Cn1c(N)nc2ccc(-c3[nH]c(C(C)(C)C)nc3-c3ccc(F)cc3)nc21 | 101 | 1.35
CC[C@H](NC(=O)[C@H](C)NC)C(=O)N1C[C@@H](O)C[C@H]1Cc1c(-c2[nH]c3cc(F)ccc3c2C[C@@H]2C[C@H](O)CN2C(=O)[C@H](CC)NC(=O)[C@H](C)NC)[nH]c2cc(F)ccc12 | 78.2 | -2.08
Cc1cc(Nc2cc(N3CCN(C)CC3)nc(/C=C/c3ccccc3)n2)n[nH]1 | 136 | 23.8
CNC(=O)CN1CCC(Oc2cc3c(Nc4cccc(Cl)c4F)ncnc3cc2OC)CC1 | 112 | -3.72
Cn1c(=O)cc(N2CCC[C@@H](N)C2)n(Cc2cc(F)ccc2C#N)c1=O [trelagliptin] | 104 | 3.18
CCOC(=O)CCNc1cc(N2CCc3ccccc3CC2)nc(-c2ccccn2)n1 | 116 | -2.48
COCCCOc1cc(C[C@@H](C[C@H](N)[C@@H](O)C[C@H](C(=O)NCC(C)(C)C(N)=O)C(C)C)C(C)C)ccc1OC [Aliskiren-hemifumarate] | 126 | -8.59
COc1ccc2c(c1)c(CC(=O)N1CCOCC1)c(C)n2C(=O)c1ccc(Cl)cc1 | 108 | -2.59

Structure (SMILES) | normalized SmoIP GFP fluorescence [1] [%] | normalized SmoIP GFP fluorescence [2] [%]
CCC(=O)N1CCN(c2ccc(-n3c(=O)ccc4cnc5ccc(-c6cnc7ccccc7c6)cc5c43)cc2C(F)(F)F)CC1 [torin-1] | 46.9 | -12.5
CNC(=O)c1cc(Oc2ccc(NC(=O)Nc3ccc(Cl)c(C(F)(F)F)c3)cc2)ccn1 [Sorafenib-Tosylate] | 112 | 47.1
CNCc1cc(-c2ccccc2F)n(S(=O)(=O)c2cccnc2)c1 | 126 | -15.1
Cn1cc(-c2ccc3c(c2)CCN3C(=O)Cc2cccc(C(F)(F)F)c2)c2c(N)ncnc21 | 131 | 39.3
Cn1cc(-c2cnn3c(N)c(Br)c([C@@H]4CCCNC4)nc23)cn1 | 185 | 5.65
CNC(=O)c1nn(C)c2c1C(C)(C)Cc1cnc(Nc3ccc(N4CCN(C)CC4)cc3)nc1-2 | 107 | -11.7
Cn1cc(-c2ccc3ncc(Cc4ccc5ncccc5c4)n3n2)cn1 | 123 | -6.97
CC(=O)Nc1cccc2c1c(Sc1ccc(Cl)cc1)c(C)n2CC(=O)O | 114 | -3.05
C[C@@]1(c2cc(-c3cncnc3)c(F)cc2F)CCSC(N)=N1 | 97 | 10.2
N#Cc1cc(CN2CCC(Nc3ncnc4sc(Cl)cc34)CC2)ccc1F | 129 | -12.6
Cc1cnc(NC(=O)Nc2cc(Br)c(C)cc2OC[C@@H]2CNCCO2)cn1 | 112 | -14.5
C[C@H](Oc1cc(-c2cnn(C3CCNCC3)c2)cnc1N)c1c(Cl)ccc(F)c1Cl [s-crizotinib] | 114 | 7.39
Cc1ccc(N(CC2=NCCN2)c2cccc(O)c2)cc1 [phentolamine-mesilate] | 128 | -15.3
Cc1c(Cn2c(C)nc3c(C(=O)O)cc(N4CCOCC4)cc32)cccc1C(F)(F)F | 108 | 0.966
O=C(c1ccc(OCCN2CCCCC2)cc1)c1c(-c2ccc(O)cc2)sc2cc(O)ccc12 [Evista] | 118 | 6.52
C[C@@H](NCCCc1cccc(C(F)(F)F)c1)c1cccc2ccccc12 [Cinacalcet-hydrochloride] | 104 | 5.98
COc1cc(NC(=O)c2ccccn2)ccc1Cl | 105 | -1.74
CC(C)c1noc(N2CCC(COc3ccc(-c4ccc(S(C)(=O)=O)cc4)nc3)CC2)n1 | 110 | -3.09
